Assay [1] in a line: Viability qHTS for spleen associated tyrosine kinase inhibitor (SYKi) naive MV4-11 cells (AID 1963823). Note: nearly all actives have a fitted effect of over 40% in size. To be noted: MV4-11 AML viability, CellTiter-Glo luminescence, 72 h; series mostly up to 45 µM. The method, boiled down:
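In this viability screen, compounds acted on SYK inhibitor naive MV4-11 cells for three days (72 hr, 37 C). Remaining viable cells were measured by CellTiter-Glo luminescence following a 10 min room-temperature development.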
Background: qHTS replaces the single test concentration by a dilution series.

Assay [2] in a line: Viability qHTS for spleen associated tyrosine kinase inhibitor (SYKi) drug resistant MV4-11 cells (AID 1963824). Note: nearly all actives have a fitted effect of over 35% in size. To be noted: SYKi-resistant MV4-11 viability, CellTiter-Glo, 72 h; series mostly up to 45 µM. The method, boiled down: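 SYK inhibitor-resistant MV4-11 AML cells, 500 per well, added to predispensed compounds and incubated 72 hr at 37 C, 5% CO2. Viability measured by CellTiter-Glo luminescence after 10 min at room temperature.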

Results filed as inconclusive are left out. Unmarked numbers belong to inactive results. Calls of active or inactive are those of the source. Calls come from the whole dose curve; as a rule, active = well fitted cell-killing curve with a large enough effect; inconclusive = small, poorly fitted or top-dose-only effect, or effect the other way; inactive = no such curve, though single readings can be large or run the other way.
Potency is the fitted concentration of half-maximal effect.

`CCCC(=O)O[C@]1(C(=O)CCl)[C@@H](C)C[C@H]2[C@@H]3CCC4=CC(=O)C=C[C@]4(C)[C@@]3(F)C(=O)C[C@@]21C`: the Potency in assay [1] is 11.9 µM (active); in assay [2], 13.3 µM (active).
For `O=C(/C=C\c1ccc(O)cc1)N[C@@H](Cc1ccc(O)cc1)C(=O)O`, in that order: “inactive” and “inactive”.
In the case of `CNC(=O)O[C@H]1COc2ccc(N3CCN(C4COC4)CC3)cc2[C@@H]1NC(=O)c1ccc(F)cc1`, the Potency entry in assay [1] and in assay [2] was “inactive” each time.
For `O=C(CCc1ccccc1)c1c(O)c([C@@H]2O[C@H](CO)[C@@H](O)[C@H](O)[C@H]2O)c(O)c([C@@H]2O[C@H](CO)[C@@H](O)[C@H](O)[C@H]2O)c1O`, the Potency entry in assay [1] and in assay [2] was “inactive” in each case.
Consider `CN1CCN(Cc2ccc(-c3cnc4[nH]cc(-c5ccc6[nH]ccc6c5)c4c3)cc2)CC1`, for which the Potency is 0.082 µM (active) in assay [1] and 0.146 µM (active) in assay [2].
`C[C@@H]1O[C@@H](O[C@@H]2[C@@H](O)[C@H](O[C@@H]3[C@@H](O)[C@@H](O)[C@H](O[C@H]4[C@H](OC(=O)[C@]56CCC(C)(C)C[C@H]5C5=CCC7[C@@]8(C)C[C@H](O)[C@H](O[C@@H]9O[C@H](C(=O)O)[C@@H](O)[C@H](O)[C@H]9O)[C@@](C)(CO)C8[C@H](O)C[C@@]7(C)[C@]5(C)CC6)OC[C@H](O)[C@@H]4O)O[C@H]3C)OC[C@H]2O)[C@H](O)[C@H](O)[C@H]1O` (stereo partly specified): the viability (% of control) in assay [1] was 78.4% [at 9.25 µM]. Also, in assay [2], the viability, % of control was 89.9% [at 9.25 µM].
Turning to `Cc1sc2c(c1C)C(c1ccc(Cl)cc1)=N[C@H](CC(=O)NCCCCNC(=O)COc1cccc3c1C(=O)N([C@H]1CCC(=O)NC1=O)C3=O)c1nnc(C)n1-2`, the Potency in assay [1] and in assay [2] was 0.0461 µM (active) in each case.
With `C=C[C@H]1[C@H](O[C@@H]2O[C@H](CO)[C@@H](O)[C@H](O)[C@H]2O)OC=C(C(=O)OC)[C@H]1CC=O`, the Potency entry in assay [1] and in assay [2] was “inactive” in each case.
For `O=C(Nc1ccccc1-c1cn2c(CN3CCNCC3)csc2n1)c1ccc2ccccc2n1`, the Potency was 10.3 µM (active) in assay [1] and 20.6 µM (active) in assay [2].
On to `CSc1nc(N)cc(Oc2ccc(-c3nc(Nc4cccc(C(F)(F)F)c4)n[nH]3)cc2)n1`, for which the values for the Potency in assay [1] and in assay [2] were 1.16 µM (active) and 1.03 µM (active), respectively.
The matching figures for `C[C@@H](CC[C@@H]1[C@@]2(C)CCCC(C)(C)C2CC[C@@]1(C)O)CC(=O)O` (stereo partly specified): “inactive” and “inactive”.
Take `COC(=O)CC1OC(C)C2=C(O)c3c(O)cccc3C(=O)C23OC13` (stereo unspecified): the Potency in assay [1] is 1.14 µM (active); in assay [2], 0.57 µM (active).
Take `COC(=O)c1ccc(=O)c2nc3/c(=C/O)c(O)cc(=O)c3[nH]c12`: the Potency result in assay [1] and in assay [2] was “inactive” in each case.
Regarding `COc1cc([C@H]2c3cc(O)c(OC)cc3C[C@@H](CO[C@@H]3O[C@H](CO)[C@@H](O)[C@H](O)[C@H]3O)[C@@H]2CO)ccc1O`, the Potency result in assay [1] and in assay [2] was “inactive” throughout.
As for `COC(=O)C1=CO[C@@H](O[C@@H]2O[C@H](CO)[C@@H](O)[C@H](O)[C@H]2O)C2C1C(=O)C[C@H]2C` (stereo partly specified), the Potency result in assay [1] and in assay [2] was “inactive” each time.
As for `N#CC(=C(/N)Sc1ccccc1N)/C(C#N)=C(/N)Sc1ccccc1N`, the Potency in assay [1] was 10.3 µM (active); in assay [2], 7.31 µM (active).
Take `Cc1ccc(NS(=O)(=O)c2cc3c(cc2NC(C)CO)NC(=O)CC3)cc1C` (stereo unspecified): the Potency was 12.9 µM (active) in assay [1] and 10.2 µM (active) in assay [2].
The matching figures for `CC(C)COc1ccc(CNC(=O)N(Cc2ccc(F)cc2)C2CCN(C)CC2)cc1`: 18.4 µM (active) and 13 µM (active).

Values taken from PubChem BioAssay (NCATS).
